Assay outcomes from PubChem.
CD40 NFkB inh – CD40 pathway inhibition in BL2 cells. BL2 NF-kB luciferase reporter, CD40L-induced, 4 h. actives 0.94% (n = 83,000). AID 1053188. inhibition, % at 10 µM;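 active means mean inhibition of at least 50% with a set share of replicates also reaching that level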
Each line names hits and unclear results; the compound was inactive in the other large screens; ! = a repeat was not active; [ ] = dose if it differs, or a comment. Only a selection was taken, and hits are over-represented in it overall.

COC(=O)[C@H]1[C@H](CO)[C@H]2Cn3c(ccc(C4=CCCCC4)c3=O)[C@H]2N1C(=O)C1CCCC1	none
CC(C)NC(=O)Nc1ccc2c(c1)C(=O)N(C)C[C@H](C)[C@@H](CN(C)C)O2	none
O=S(=O)(c1ccccc1)N1[C@@H]2CNC[C@H]1C2c1ccc(/C=C/c2ccccc2)cc1 (some centres not stated)	CD40 NFkB inh 50.9!
COc1ccc2c3c([nH]c2c1)[C@H](CO)N(C(C)=O)CC31CCN(Cc2cc(-c3ccccc3)on2)CC1	none
CN(C)C(=O)C[C@H]1CC[C@H]2[C@H](COc3ccc(NC(=O)C4CCCC4)cc3C(=O)N2C)O1	none
CNC(=O)Nc1ccc(S(N)(=O)=O)cc1	none
CCn1c2ccccc2c2cc(/C=C(/C#N)C(N)=S)ccc21	none
O=C(C[C@H]1CC[C@@H](NC(=O)NC2CCCCC2)[C@H](CO)O1)NCc1ccc(F)cc1	none
CC=Cc1ccc2n(c1=O)C[C@@H]1[C@@H](CO)[C@H](C(=O)NCc3ccccc3Cl)N(S(C)(=O)=O)[C@H]21 (mixture of isomers)	none
O=C(C1CCOCC1)N1[C@@H](CO)[C@@H](c2ccccc2)C12CN(Cc1cccc(Cl)c1)C2	none
N#CCSc1nc2ccccc2o1	none
CNC[C@@H]1Oc2ccccc2CC(=O)N(C)C[C@@H]1C	none
COc1ccccc1C(=O)NCCC(=O)Nc1nc2ccccc2[nH]1	CD40 NFkB inh 52
C[C@@H]1CN([C@@H](C)CO)C(=O)Cc2cc(NC(=O)Nc3ccc(C(F)(F)F)cc3)ccc2O[C@H]1CN(C)Cc1ccccc1	none
COC(=O)CCS(=O)(=O)c1nc(-c2ccccc2)cc(C(F)(F)F)n1	CD40 NFkB inh 95.3
C[C@H]1CN(C)C(=O)c2cc(NS(C)(=O)=O)ccc2O[C@@H]1CN(C)S(C)(=O)=O	none
O=C(Nc1ccc(C(F)(F)F)cc1)N1C[C@@H]2N[C@H](C1)C2c1ccc(-c2cccc(F)c2)cc1 (some centres not stated)	CD40 NFkB inh 69.7
COc1cccc(-c2ccc3c(c2)[C@H]2[C@H](CCN2C(=O)C2CCCCC2)[C@@H](CO)N3)c1	none
COC(=O)C1C(C(=O)OC)C1(c1ccccc1)c1ccccc1 (configuration not stated)	none
c1ccc(C(O[C@@H]2CCCN(CCc3ccc4c(c3)OCO4)C2)c2ccccc2)cc1	none
Cc1ccc(S(=O)(=O)N2[C@@H]3CNC[C@H]2C3c2ccc(/C=C/c3ccccc3)cc2)cc1 (some centres not stated)	none
C[C@@H]1CN([C@@H](C)CO)C(=O)c2ccccc2-c2ccccc2CO[C@@H]1CN(C)CC1CC1	none
O=C(C[C@@H]1C=C[C@@H](NC(=O)NC2CCCC2)[C@@H](CO)O1)NCc1ccc(F)cc1	none
C[C@@H]1CCCCO[C@@H](CN(C)Cc2ccc(C(=O)O)cc2)[C@H](C)CN([C@@H](C)CO)C(=O)c2cc(NC(=O)CCC(F)(F)F)ccc2O1	none
c1ccc(-c2nnc(-c3ccccn3)nn2)nc1	CD40 NFkB inh 49.2
CN(C)CCCN1c2ccccc2Sc2ccc(Cl)cc21	none
O=C(C1CCCC1)N1[C@@H](CO)[C@@H]2c3ccccc3N(S(=O)(=O)c3ccc(F)cc3)C[C@@H]21	none
C[C@@H]1CN([C@@H](C)CO)C(=O)Cc2cc(NC(=O)Cc3cn(C)c4ccccc34)ccc2O[C@H]1CN(C)Cc1ccc(C(F)(F)F)cc1	CD40 NFkB inh 66[25 µM]
C[C@H]1CN([C@@H](C)CO)C(=O)c2c(c3ccccc3n2C)-c2ccccc2CO[C@@H]1CN(C)Cc1ccc(O)cc1	none
COc1ccc2c3c([nH]c2c1)[C@@H](CO)N(S(=O)(=O)c1cn(C)cn1)CC31CCN(CC2CCCCC2)CC1	none
O=C(NCc1ccccn1)C1CCCN(S(=O)(=O)c2ccccc2)C1 (configuration not stated)	CD40 NFkB inh 25.8
COC(=O)c1ccc(CSc2nnnn2C)o1	none
O=C(NC[C@H]1[C@@H](c2ccccc2)[C@@H](CO)N1Cc1ccccn1)C1CCC1	none
CO[C@H](C(=O)N(C)C[C@@H]1OCc2ccccc2-c2c(n(C)c3ccccc23)C(=O)N([C@@H](C)CO)C[C@@H]1C)c1ccccc1	none
C[C@]12CCC(=O)C=C1CC[C@@H]1[C@@H]2[C@@H](O)C[C@@]2(C)[C@H]1CC[C@]2(O)C(=O)COC(=O)CCC(=O)O	none
N#C[C@H]1[C@H](c2ccc(-c3cccc(F)c3)cc2)[C@H](CO)N1C(=O)c1cccnc1	none
Cc1ccc(CONC(=O)c2ccc([N+](=O)[O-])cc2)cc1	none
Cc1ccc(-c2cc(C(=O)N3CCCC(C(F)(F)F)C3)c3ccccc3n2)o1 (configuration not stated)	CD40 NFkB inh 104.6
CO[C@H](C(=O)N(C)C[C@H]1OCc2ccccc2-c2c(n(C)c3ccccc23)C(=O)N([C@H](C)CO)C[C@@H]1C)c1ccccc1	none
CC(C)OCCCNC(=O)c1ccncc1	none
CCC(=O)N1[C@H](CO)[C@H](c2ccc(C#CC3CCCC3)cc2)[C@@H]1CNC(C)C	none
Nc1ccc(S(N)(=O)=O)cc1N	none
Cc1cc(OCC(=O)OCC(=O)NCc2ccco2)ccc1Cl	CD40 NFkB inh 31
CO[C@@H]1CN(C)C(=O)c2cc(NC(=O)C3CC3)ccc2OC[C@H](C)N(CC2CCCC2)C[C@H]1C	none
CCCN1[C@@H]2Cn3c(ccc(/C=C/c4ccccc4)c3=O)[C@H]1[C@@H](C(=O)NCC1CC1)[C@@H]2CO	none
CC(=O)OCC(=O)C1(O)CCC2C3CCC4=CC(=O)CCC4(C)C3(Cl)C(O)CC21C (configuration not stated)	CD40 NFkB inh 62.2
C[C@H](CO)N1C[C@H](C)[C@H](CN(C)C(=O)Cc2ccccc2)Oc2ncc(C3=CCCCC3)cc2C1=O	none
Cc1cc(C(=O)NCCC(c2ccccc2)c2ccccc2)c(C)o1	CD40 NFkB inh 80.0
CN(C)C(=O)c1cccc(-c2ccc([C@@H]3[C@@H](CO)N4CCCCN(Cc5cccnc5)C[C@@H]34)cc2)c1	none
COc1ccc(NC(=O)Nc2ccc3c(c2)C(=O)N([C@H](C)CO)C[C@@H](C)[C@H](CN(C)Cc2ccc(C(F)(F)F)cc2)OCCCC[C@H](C)O3)cc1	none
C[C@@H]1CN([C@@H](C)CO)C(=O)c2c(c3ccccc3n2C)-c2ccccc2CO[C@H]1CN(C)S(=O)(=O)c1ccc([N+](=O)[O-])cc1	CD40 NFkB inh 55[25 µM]
COc1ccc(OC)c2sc(N(CCCN(C)C)C(=O)CCS(=O)(=O)c3ccccc3)nc12	CD40 NFkB inh 81
COCCOC(=O)C1=C(C)NC(C)=C(C(=O)OC(C)C)C1c1cccc([N+](=O)[O-])c1 (configuration not stated)	none
Cn1cc(/C=C/C(=O)c2ccccc2)c2ccccc21	CD40 NFkB inh 33
Cc1cccnc1NC(=O)c1ccc2c(c1)OCCO2	none
C[C@H](CO)N1C[C@H](C)[C@@H](CN(C)Cc2ccccc2)OCc2ccccc2-c2c(n(C)c3ccccc23)C1=O	none
COCC(=O)N1C[C@H]2[C@@H](c3ccccc31)[C@@H](CO)N2C(=O)C1CCCCC1	none
C[C@@H]1CN([C@@H](C)CO)C(=O)c2ccccc2-c2ccccc2CO[C@H]1CN(C)S(=O)(=O)c1ccc(C#N)cc1	none
CCCN1[C@@H]2Cn3c(cccc3=O)[C@H]1[C@@H](C(=O)N[C@H](C)c1ccccc1)[C@@H]2CO	none
O=C([C@H]1[C@H](CO)[C@H]2Cn3c(ccc(C4=CCCCC4)c3=O)[C@@H]1N2Cc1nccs1)N1CCCCC1	none
C[C@@H]1CN([C@@H](C)CO)C(=O)c2cc(NS(=O)(=O)c3cccs3)ccc2O[C@@H]1CN(C)Cc1ccc(C(=O)O)cc1	none
O=C(Oc1ccccc1C(=O)Oc1ccccc1)c1cccnc1	none
C/C=C/c1cccc(-c2nc(C(=O)NCc3ccccc3)cc3c2[C@@H](CCO)N([S@](=O)C(C)(C)C)C3)c1	none
